# From the supplement of paper PMC8728848
# Only a selection was taken, and the strongest signals are over-represented in it overall.
# B1: Epa10 (protein)
# chain: MNEKIFRYLTLLFLFELARSLPVEDKLNIKKVFEKRAVDFTPFAHYPRPEGCSSPPNSVSVGLHMNLYNYPYLYVKPSTKGMFTNDTNSDADGETDGDSAGGIEGRAGQCWNPEYQDPNFPRFGYKQYGEFGASDNVNGDISWDHNEFTEGCKPVLAALPPGYNYPDEITFSNFTMVLSGYFKPKTSGVYKFELKADDFILFNFGAKNAFECCNREESIDNFGPYVAYAMWPNQADQELEVYLFEDSYYPLRLFYNNRDYHSKFKIGFYPPGQTTITFDFDGYLFMLDDTGNECRDSIRYRTVCDDKVVDDTTYSTRYSTSMVPGGGSDVITIYYIRMKCEEEDCLGQWDPINNVCYSPDDCADDGGYWNGQMCDQSCKLEGGIVNPDTGDCDKSCIESGGFLDENGNCDTTCRDDGGMLVEGQCDYQCKEAGGILVGDHCDTTCVDSGGKLNEDGTCDHSCRDQGGQLDENGECDTSCKDSGGMLIEGECDTSCKDEGGQLDDNNECINHCKDQGGIIDENGNCDTSCKDSGGKLDESGACDTSCRDDGGIIDENGNCNTTCRDDGGIIVGDHCDTSCRDAGGILIEDHCDTTCRDSGGKLNEDGTCDHSCRDQGGQLDENGKCDYSCKNGGGKLDEDGNCDMSCKENGGKLDENGDCDLSCKEDGGKLDGNGDCDYSCKEEGGVIDESGNCNTTCKDSGGQIIDGECNYGCIEVGGVVIDGECDTSCIDSGGILDGDGNCDRSCIESGGVLEDGACNTTCRDSGGQLNVDGTCDTSCRDDGGMLVEGQCDYQCKEAGGILEDGECVFPPTSSSTSETSSTTDQSSLQSDDSSMESSSTPMDSSTIESSSSEIITSESESESVPIASSSSEVMTSESESESIPILTSSSEIPIASSSSEIPVASSSSEIIIPESESESVPVASSSSEIPIASSSSEIPVASSSSEIPVASSSSEIIIPESESESIPIESTSSEAVSSRSESDSSYPTPTPTTTTITTWPNPIQPTTSNSSPIVSSSTETPGIAESSSRISDLESSRRTSILGDDRTRTRTTITSTITEDGQIITITTTVTGFVPEPTGETEGNGSDDENPENPIENNTDENEFLDPEFTDDIPDDPAGPEDNGNGPVNPEQGNDNDPVNLEDSGNNGAVNPEQAPVNDEDNGGNDPVNPEQDNNNGPANPGQDSTNGSGNSDQIDNNPPTPEENAGDGNSNGNDPADPSRRTSILGDERTRASPGGTSQPTGANGNVNGNSPGANVNGGGTGNSNNNNNNNNNNNNGNAPNGGDGSNGDANQGPSRRTSLLGDERTRAGQAAPTGGSSPDNGIAGDTSNNGGAIVSQQVDDGGAGSPRRTSILGDVRSRTTLNGEVLNFEGSGVRRAVAGNLALPLMMVGLVFNL
# Tests used:
# Experiment in all cases: glycan array binding signal (z-score within array); higher = stronger binding
# Conditions in all cases: glycan notation: IUPAC condensed, linker removed
# [1] = target: Fuc(a1-2)Gal(b1-3)GlcNAc(b1-3)[Neu5Ac(a2-6)Gal(b1-4)GlcNAc(b1-6)]Gal(b1-4)Glc
# In short: (§1)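 The binding signal is a Z-score computed within each array and averaged over linkers. Arrays of the same protein sequence at different concentrations or buffers were also averaged together. Data originate from 3228 arrays in the Consortium for Functional Glycomics database, kept only where the protein sequence was available.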
# [2] = target: Fuc(a1-2)Gal(b1-3)[Fuc(a1-4)]GlcNAc
# In short: as §1
# [3] = target: Fuc(a1-2)Gal(b1-4)GlcNAc(b1-6)GalNAc
# In short: as §1
# [4] = target: Fuc(a1-2)Gal(b1-4)GlcNAc6S
# In short: as §1
# [5] = target: Fuc(a1-2)[Gal(a1-3)]Gal(b1-3)GalNAc(b1-3)Gal(a1-4)Gal(b1-4)Glc
# In short: as §1
# [6] = target: Fuc(a1-2)[Gal(a1-3)]Gal(b1-4)Glc
# In short: as §1
# [7] = target: Fuc(a1-2)[Gal(a1-3)]Gal(b1-4)GlcNAc(b1-6)GalNAc
# In short: as §1
# [8] = target: Fuc(a1-2)[GalNAc(a1-3)]Gal(b1-3)GalNAc(a1-3)[Fuc(a1-2)]Gal(b1-4)GlcNAc
# In short: as §1
# [9] = target: Fuc(a1-2)[GalNAc(a1-3)]Gal(b1-4)[Fuc(a1-3)]GlcNAc(b1-3)GalNAc
# In short: as §1
# [10] = target: Fuc(a1-3)[Gal(b1-4)]GlcNAc6S
# In short: as §1
# [11] = target: Gal(a1-3)Gal(b1-4)[Fuc(a1-3)]GlcNAc(b1-2)Man(a1-3)[Gal(a1-3)Gal(b1-4)[Fuc(a1-3)]GlcNAc(b1-2)Man(a1-6)]Man(b1-4)GlcNAc(b1-4)GlcNAc
# In short: as §1
# [12] = target: Gal(a1-4)Gal(b1-3)GlcNAc(b1-2)Man(a1-3)[Gal(a1-4)Gal(b1-3)GlcNAc(b1-2)Man(a1-6)]Man(b1-4)GlcNAc(b1-4)GlcNAc
# In short: as §1
# [13] = target: Gal(a1-4)Gal(b1-4)GlcNAc(b1-2)Man(a1-3)[Gal(a1-4)Gal(b1-4)GlcNAc(b1-2)Man(a1-6)]Man(b1-4)GlcNAc(b1-4)GlcNAc
# In short: as §1
# [14] = target: Gal(a1-4)Gal(b1-4)GlcNAc(b1-3)Gal(b1-4)Glc
# In short: as §1
# Gal(b1-3)Gal(b1-4)GlcNAc = target: Gal(b1-3)Gal(b1-4)GlcNAc
# In short: as §1
# Gal(b1-3)GalNAc = target: Gal(b1-3)GalNAc
# In short: as §1
# [15] = target: Gal(b1-3)GalNAc(a1-3)[Fuc(a1-2)]Gal(b1-4)Glc
# In short: as §1
# [16] = target: Gal(b1-3)GalNAc(a1-3)[Fuc(a1-2)]Gal(b1-4)GlcNAc
# In short: as §1
# Gal(b1-3)GalNAc(b1-3)Gal = target: Gal(b1-3)GalNAc(b1-3)Gal
# In short: as §1
# [17] = target: Gal(b1-3)GalNAc(b1-3)Gal(a1-4)Gal(b1-4)Glc
# In short: as §1
# [18] = target: Gal(b1-3)GalNAc(b1-4)Gal(b1-4)Glc
# In short: as §1
# [19] = target: Gal(b1-3)GalNAc(b1-4)[Neu5Ac(a2-3)]Gal(b1-4)Glc
# In short: as §1
# [20] = target: Gal(b1-3)GlcNAc(b1-3)Gal(b1-4)GlcNAc(b1-3)Gal(b1-4)GlcNAc(b1-2)[Gal(b1-3)GlcNAc(b1-3)Gal(b1-4)GlcNAc(b1-3)Gal(b1-4)GlcNAc(b1-6)]Man(a1-6)[Gal(b1-3)GlcNAc(b1-3)Gal(b1-4)GlcNAc(b1-3)Gal(b1-4)GlcNAc(b1-2)Man(a1-3)]Man(b1-4)GlcNAc(b1-4)[Fuc(a1-6)]GlcNAc
# In short: as §1
# [21] = target: Gal(b1-3)[Fuc(a1-4)]GlcNAc(b1-3)Gal(b1-4)[Fuc(a1-3)]GlcNAc
# In short: as §1
# [22] = target: Gal(b1-3)[Neu5Ac(a2-6)]GalNAc
# In short: as §1
# [23] = target: Gal(b1-4)GlcNAc(b1-2)Man(a1-3)[Gal(b1-4)GlcNAc(b1-2)Man(a1-6)][Gal(b1-4)GlcNAc(b1-4)]Man(b1-4)GlcNAc(b1-4)[Fuc(a1-6)]GlcNAc
# In short: as §1
# [24] = target: Gal(b1-4)GlcNAc(b1-2)[Gal(b1-4)GlcNAc(b1-6)]Man(a1-6)[GlcNAc(b1-4)][Gal(b1-4)GlcNAc(b1-2)[Gal(b1-4)GlcNAc(b1-4)]Man(a1-3)]Man(b1-4)GlcNAc(b1-4)[Fuc(a1-6)]GlcNAc
# In short: as §1
# [25] = target: Gal(b1-4)GlcNAc(b1-3)Gal(b1-4)Glc
# In short: as §1
# [26] = target: Gal(b1-4)GlcNAc(b1-6)[Gal(b1-3)]GalNAc
# In short: as §1
# [27] = target: Gal(b1-4)GlcNAc(b1-6)[Gal(b1-4)GlcNAc(b1-3)]GalNAc
# In short: as §1
binder,measurement,setting,value
B1,glycan array binding signal (z-score),[1],-0.195
same,glycan array binding signal (z-score),[2],-0.222
same,glycan array binding signal (z-score),[3],-0.172
same,glycan array binding signal (z-score),[4],-0.198
same,glycan array binding signal (z-score),[5],-0.256
same,glycan array binding signal (z-score),[6],-0.272
same,glycan array binding signal (z-score),[7],-0.16
same,glycan array binding signal (z-score),[8],-0.215
same,glycan array binding signal (z-score),[9],-0.113
same,glycan array binding signal (z-score),[10],-0.223
same,glycan array binding signal (z-score),[11],0.134
same,glycan array binding signal (z-score),[12],3.35
same,glycan array binding signal (z-score),[13],1.46
same,glycan array binding signal (z-score),[14],1.2
same,glycan array binding signal (z-score),Gal(b1-3)Gal(b1-4)GlcNAc,4.92
same,glycan array binding signal (z-score),Gal(b1-3)GalNAc,3.84
same,glycan array binding signal (z-score),[15],3.03
same,glycan array binding signal (z-score),[16],3.87
same,glycan array binding signal (z-score),Gal(b1-3)GalNAc(b1-3)Gal,6.03
same,glycan array binding signal (z-score),[17],4.11
same,glycan array binding signal (z-score),[18],17
same,glycan array binding signal (z-score),[19],4.18
same,glycan array binding signal (z-score),[20],0.117
same,glycan array binding signal (z-score),[21],-0.254
same,glycan array binding signal (z-score),[22],3.73
same,glycan array binding signal (z-score),[23],-0.267
same,glycan array binding signal (z-score),[24],0.014
same,glycan array binding signal (z-score),[25],-0.234
same,glycan array binding signal (z-score),[26],2.59
same,glycan array binding signal (z-score),[27],0.208
